The full data set covers some 8,800 targets. This sample favours those with a hit. About 0.5% of all pairs of compound and target were hits.
How the values were obtained:
Experiment in all cases: log2 fold change, soluble protein after heating vs DMSO (PISA); higher = thermal stabilisation; K562 lysate, 10 uM; active = over 0.2 and 3.5 SD of the protein, either way, in both replicates (recomputed)
vemurafenib = compound: CCCS(=O)(=O)Nc1ccc(F)c(C(=O)c2c[nH]c3ncc(-c4ccc(Cl)cc4)cc23)c1F [vemurafenib]
Outline: (§1)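 K562 pellets were dounce-homogenised in PBS pH 7.4 containing 1 mM MgCl2, and the crude extract, at 1 mg/mL protein, was exposed to 10 μM compound for 30 min. Aliquots were heated for 3 min across 48°C-58°C, pooled, brought to 0.5% NP-40 at 4°C and spun at 21,000xg for 90 min, with the supernatant taken as soluble protein. TMTpro 16plex LC-MS/MS with equalised channel sums quantified that protein. Values are log-two fold changes in thermal stability relative to solvent controls, taken from duplicates.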

[1] = compound: CCCS(=O)(=O)Nc1ccc(F)c(C(=O)c2c[nH]c3ncc(Cl)cc23)c1F
Outline: as §1

barasertib = compound: CCN(CCCOc1ccc2c(Nc3cc(CC(=O)Nc4cccc(F)c4)[nH]n3)ncnc2c1)CCOP(=O)(O)O [barasertib]
Outline: as §1

[2] = compound: CC[C@@H]1C(=O)N(C)c2cnc(Nc3ccc(C(=O)NC4CCN(C)CC4)cc3OC)nc2N1C1CCCC1
Outline: as §1

volasertib = compound: CC[C@@H]1C(=O)N(C)c2cnc(Nc3ccc(C(=O)N[C@H]4CC[C@H](N5CCN(CC6CC6)CC5)CC4)cc3OC)nc2N1C(C)C [volasertib]
Outline: as §1

[3] = compound: CCn1c(C(=O)N(C2CC2)C2CC2)cc2c3c(ncn3C)c(Nc3cc(C)n(C)n3)nc21
Outline: as §1

[4] = compound: CCn1cc(-c2ccnc3[nH]c(-c4cccc(CN(C)C)c4)cc23)c(-c2ccc(NC(=O)N(C)C)cc2)n1
Outline: as §1

[5] = compound: CN1CCC(CNc2ccc3ncc(-c4cccc(OC(F)(F)F)c4)n3n2)CC1
Outline: as §1

saracatinib = compound: CN1CCN(CCOc2cc(OC3CCOCC3)c3c(Nc4c(Cl)ccc5c4OCO5)ncnc3c2)CC1 [saracatinib]
Outline: as §1

sotrastaurin = compound: CN1CCN(c2nc(C3=C(c4c[nH]c5ccccc45)C(=O)NC3=O)c3ccccc3n2)CC1 [sotrastaurin]
Outline: as §1

alvocidib = compound: CN1CC[C@H](c2c(O)cc(O)c3c(=O)cc(-c4ccccc4Cl)oc23)[C@H](O)C1 [alvocidib]
Outline: as §1

Tubastatin A = compound: CN1CCc2c(c3ccccc3n2Cc2ccc(C(=O)NO)cc2)C1 [Tubastatin A]
Outline: as §1

[6] = compound: CNC(=O)C1=CC=CC=C1NC2=NC(=NC=C2Cl)NC3=C(C=C(C=C3)N4CCOCC4)OC
Outline: as §1

defactinib = compound: CNC(=O)c1ccc(Nc2ncc(C(F)(F)F)c(NCc3nccnc3N(C)S(C)(=O)=O)n2)cc1 [defactinib]
Outline: as §1

[7] = compound: CNc1nc(-c2ccc3c(N)n[nH]c3c2)cc(N2C[C@@H](C(=O)NC3CCCCC3)CC[C@H]2C)n1
Outline: as §1

encorafenib = compound: COC(=O)N[C@@H](C)CNc1nccc(-c2cn(C(C)C)nc2-c2cc(Cl)cc(NS(C)(=O)=O)c2F)n1 [encorafenib]
Outline: as §1

[8] = compound: COC(=O)[C@H](CCSC)NC(=O)C1=C(C=C(C=C1)NC[C@H](CS)N)C2=CC=CC=C2
Outline: as §1

alisertib = compound: COc1cc(Nc2ncc3c(n2)-c2ccc(Cl)cc2C(c2c(F)cccc2OC)=NC3)ccc1C(=O)O [alisertib]
Outline: as §1

[9] = compound: COc1cc2nc(-c3cc(F)ccc3O)nc(N[C@@H]3CNC[C@H]3C(C)(C)O)c2cc1OC
Outline: as §1

gefitinib = compound: COc1cc2ncnc(Nc3ccc(F)c(Cl)c3)c2cc1OCCCN1CCOCC1 [gefitinib]
Outline: as §1

Measured: log2 fold change

VPS28 (UniProt Q9UK41)
Chain of UniProt Q9UK41 (Q9UK41 whole entry, looked up): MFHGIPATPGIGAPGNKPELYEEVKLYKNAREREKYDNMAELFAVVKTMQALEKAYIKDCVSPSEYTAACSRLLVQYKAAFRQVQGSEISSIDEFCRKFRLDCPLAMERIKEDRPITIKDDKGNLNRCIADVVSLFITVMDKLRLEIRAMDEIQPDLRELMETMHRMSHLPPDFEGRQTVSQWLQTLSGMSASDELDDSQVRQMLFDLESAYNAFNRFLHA
inactive: vemurafenib -0.012 | [1] 0.016 | barasertib 0.178 | [2] -0.035 | volasertib -0.012 | [3] 0.067 | [4] -0.208 | [5] 0.018 | saracatinib 0.01 | sotrastaurin -0.007 | alvocidib -0.018 | Tubastatin A -0.034 | [6] 0 | defactinib -0.018 | [7] -0.078 | encorafenib 0.046 | [8] 0.012 | alisertib -0.022 | [9] 0 | gefitinib 0.034

UPF3B (UniProt Q9BZI7)
inactive: vemurafenib 0.027 | [1] 0.01 | barasertib -0.006 | [2] 0.026 | volasertib 0.004 | [3] -0.019 | [5] 0.031 | saracatinib 0.005 | sotrastaurin -0.019 | alvocidib -0.105 | Tubastatin A -0.001 | [6] 0.023 | defactinib -0.015 | [7] 0.011 | encorafenib 0.011 | [8] 0.049 | alisertib 0.021 | [9] -0.021 | gefitinib -0.038
active: [4] -0.231

VPS54 (UniProt Q9P1Q0)
Chain of UniProt Q9P1Q0 (Q9P1Q0 whole entry, looked up): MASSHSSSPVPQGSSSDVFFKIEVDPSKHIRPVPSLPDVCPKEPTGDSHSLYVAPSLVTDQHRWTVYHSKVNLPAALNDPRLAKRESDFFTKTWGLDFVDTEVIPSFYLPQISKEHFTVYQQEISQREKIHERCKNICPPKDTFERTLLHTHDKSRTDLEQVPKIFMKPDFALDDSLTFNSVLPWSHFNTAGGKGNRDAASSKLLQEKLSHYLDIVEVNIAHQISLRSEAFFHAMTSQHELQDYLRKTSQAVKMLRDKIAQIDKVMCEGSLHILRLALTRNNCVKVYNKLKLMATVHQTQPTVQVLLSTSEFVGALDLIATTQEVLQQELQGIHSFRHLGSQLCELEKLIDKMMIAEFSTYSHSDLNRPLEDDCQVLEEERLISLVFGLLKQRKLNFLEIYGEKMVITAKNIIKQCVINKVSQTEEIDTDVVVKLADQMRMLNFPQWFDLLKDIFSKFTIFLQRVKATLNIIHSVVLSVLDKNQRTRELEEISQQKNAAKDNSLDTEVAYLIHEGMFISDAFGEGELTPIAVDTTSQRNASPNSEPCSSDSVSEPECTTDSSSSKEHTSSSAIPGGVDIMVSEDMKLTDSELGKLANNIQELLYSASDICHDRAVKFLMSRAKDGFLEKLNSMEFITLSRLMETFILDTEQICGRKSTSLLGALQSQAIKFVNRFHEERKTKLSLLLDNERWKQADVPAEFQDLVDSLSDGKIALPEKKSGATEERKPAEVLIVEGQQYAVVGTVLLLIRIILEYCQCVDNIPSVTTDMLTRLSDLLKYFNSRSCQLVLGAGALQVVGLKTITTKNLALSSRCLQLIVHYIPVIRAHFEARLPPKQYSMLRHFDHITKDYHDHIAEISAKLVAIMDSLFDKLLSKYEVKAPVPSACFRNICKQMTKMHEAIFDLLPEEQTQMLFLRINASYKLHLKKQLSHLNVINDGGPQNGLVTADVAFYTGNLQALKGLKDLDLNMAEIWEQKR
inactive: vemurafenib 0.046 | [1] -0.015 | barasertib -0.042 | [2] -0.037 | volasertib 0.068 | [3] -0.259 | [4] -0.278 | [5] 0.141 | saracatinib 0.05 | sotrastaurin -0.087 | alvocidib -0.07 | Tubastatin A 0 | [6] 0.059 | defactinib -0.07 | [7] 0.013 | encorafenib -0.001 | [8] 0.105 | alisertib -0.024 | [9] 0.071 | gefitinib 0.089

WDR3 (UniProt Q9UNX4)
inactive: vemurafenib -0.01 | [1] 0.011 | barasertib 0.042 | [2] -0.063 | volasertib -0.043 | [3] 0.01 | [4] -0.024 | [5] 0.019 | saracatinib 0.002 | sotrastaurin 0.062 | alvocidib 0.008 | Tubastatin A -0.099 | [6] -0.013 | defactinib 0.031 | [7] -0.048 | encorafenib -0.008 | [8] 0.046 | alisertib 0.03 | [9] -0.007 | gefitinib -0.01

VRK1 (UniProt Q99986)
Chain of UniProt Q99986 (Q99986 whole entry, looked up): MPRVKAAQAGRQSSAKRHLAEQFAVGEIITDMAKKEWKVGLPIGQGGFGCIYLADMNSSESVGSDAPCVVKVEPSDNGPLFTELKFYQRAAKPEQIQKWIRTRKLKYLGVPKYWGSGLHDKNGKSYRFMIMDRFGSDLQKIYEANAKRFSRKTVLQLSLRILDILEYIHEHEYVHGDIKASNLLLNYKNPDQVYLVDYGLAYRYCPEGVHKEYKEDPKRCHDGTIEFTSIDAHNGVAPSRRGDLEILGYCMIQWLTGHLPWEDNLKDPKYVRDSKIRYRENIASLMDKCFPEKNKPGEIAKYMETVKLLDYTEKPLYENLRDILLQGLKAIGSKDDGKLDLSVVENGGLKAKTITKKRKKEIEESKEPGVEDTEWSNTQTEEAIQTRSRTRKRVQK
inactive: vemurafenib 0.024 | [1] 0.024 | barasertib -0.002 | [2] -0.051 | volasertib -0.03 | [3] 0 | [4] -0.041 | [5] 0.031 | saracatinib 0.002 | sotrastaurin 0.178 | Tubastatin A -0.096 | [6] 0.008 | defactinib -0.067 | [7] 0.017 | encorafenib -0.027 | [8] 0.047 | alisertib -0.004 | [9] -0.007 | gefitinib -0.026
active: alvocidib 0.385

UQCC2 (UniProt Q9BRT2)
Chain of UniProt Q9BRT2 (Q9BRT2 whole entry, looked up): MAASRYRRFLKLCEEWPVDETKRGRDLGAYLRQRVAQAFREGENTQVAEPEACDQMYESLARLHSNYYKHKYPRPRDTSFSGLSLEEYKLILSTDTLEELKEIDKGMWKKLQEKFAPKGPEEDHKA
inactive: vemurafenib -0.074 | [1] 0.005 | barasertib -0.039 | [2] -0.013 | volasertib 0.039 | [3] -0.039 | [5] -0.086 | saracatinib -0.04 | sotrastaurin -0.083 | alvocidib 0.079 | Tubastatin A 0.05 | [6] -0.027 | defactinib 0 | [7] 0.006 | encorafenib 0.021 | [8] -0.025 | alisertib 0.029 | [9] 0.017 | gefitinib -0.059
active: [4] 0.287

WDR41 (UniProt Q9HAD4)
Chain of UniProt Q9HAD4 (Q9HAD4 whole entry, looked up): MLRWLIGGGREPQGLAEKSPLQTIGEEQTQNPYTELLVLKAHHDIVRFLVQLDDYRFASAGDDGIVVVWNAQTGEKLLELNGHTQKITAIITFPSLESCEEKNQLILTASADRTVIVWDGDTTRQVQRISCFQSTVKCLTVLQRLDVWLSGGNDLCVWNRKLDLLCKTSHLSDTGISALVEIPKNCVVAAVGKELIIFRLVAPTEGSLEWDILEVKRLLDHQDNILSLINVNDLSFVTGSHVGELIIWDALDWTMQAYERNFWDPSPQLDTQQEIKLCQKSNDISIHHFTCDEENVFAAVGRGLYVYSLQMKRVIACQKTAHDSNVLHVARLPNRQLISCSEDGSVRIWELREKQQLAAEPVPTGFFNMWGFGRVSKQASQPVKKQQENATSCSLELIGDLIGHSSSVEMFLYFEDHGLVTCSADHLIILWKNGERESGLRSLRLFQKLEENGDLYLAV
inactive: vemurafenib -0.018 | [1] 0.036 | barasertib -0.07 | [2] 0.089 | volasertib 0.005 | [3] 0.053 | [4] -0.032 | [5] 0.053 | saracatinib 0.017 | sotrastaurin 0.043 | alvocidib -0.061 | Tubastatin A -0.14 | [6] 0.021 | defactinib -0.044 | [7] 0.017 | encorafenib 0.081 | [8] -0.121 | alisertib 0.033 | [9] -0.047 | gefitinib 0.083

USP16 (UniProt Q9Y5T5)
Chain of UniProt Q9Y5T5 (Q9Y5T5 whole entry, looked up): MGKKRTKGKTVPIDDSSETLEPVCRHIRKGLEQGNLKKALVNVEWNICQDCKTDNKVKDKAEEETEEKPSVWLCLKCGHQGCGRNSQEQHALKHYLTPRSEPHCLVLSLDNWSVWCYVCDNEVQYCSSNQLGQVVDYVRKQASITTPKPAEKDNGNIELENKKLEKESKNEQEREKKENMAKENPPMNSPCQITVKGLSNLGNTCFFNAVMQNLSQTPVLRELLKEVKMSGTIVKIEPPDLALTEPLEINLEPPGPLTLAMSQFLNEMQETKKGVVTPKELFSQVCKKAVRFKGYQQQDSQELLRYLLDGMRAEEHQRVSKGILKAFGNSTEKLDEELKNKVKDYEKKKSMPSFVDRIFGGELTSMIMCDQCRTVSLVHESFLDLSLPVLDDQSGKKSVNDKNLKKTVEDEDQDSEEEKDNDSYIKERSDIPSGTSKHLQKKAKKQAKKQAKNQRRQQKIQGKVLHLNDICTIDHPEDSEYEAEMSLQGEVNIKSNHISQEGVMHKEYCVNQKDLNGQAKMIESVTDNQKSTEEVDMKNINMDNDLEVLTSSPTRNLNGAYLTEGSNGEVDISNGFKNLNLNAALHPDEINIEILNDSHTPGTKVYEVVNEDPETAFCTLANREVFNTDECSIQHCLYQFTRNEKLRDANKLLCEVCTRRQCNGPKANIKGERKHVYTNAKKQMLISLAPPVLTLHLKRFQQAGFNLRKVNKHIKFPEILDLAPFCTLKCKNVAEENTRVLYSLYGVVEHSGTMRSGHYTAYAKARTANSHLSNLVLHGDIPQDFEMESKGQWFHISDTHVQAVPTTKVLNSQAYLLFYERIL
inactive: vemurafenib 0.038 | [1] 0.005 | barasertib 0.016 | [2] -0.009 | volasertib -0.011 | [3] 0.01 | [4] 0.039 | [5] -0.045 | saracatinib 0.054 | sotrastaurin 0.013 | alvocidib 0.004 | Tubastatin A -0.118 | [6] -0.011 | defactinib 0.035 | [7] 0.008 | encorafenib 0.059 | [8] 0.081 | alisertib -0.011 | [9] -0.003 | gefitinib -0.013

WRB (UniProt O00258)
Chain of UniProt O00258 (O00258 whole entry, looked up): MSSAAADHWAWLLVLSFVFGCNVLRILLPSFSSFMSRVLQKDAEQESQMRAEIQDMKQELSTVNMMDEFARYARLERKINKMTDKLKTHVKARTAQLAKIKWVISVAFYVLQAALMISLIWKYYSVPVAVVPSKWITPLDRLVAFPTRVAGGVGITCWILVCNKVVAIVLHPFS
inactive: vemurafenib 0.086 | [1] 0.077 | barasertib 0.098 | [2] -0.011 | volasertib 0.015 | [3] -0.148 | [4] -0.176 | [5] 0.068 | saracatinib -0.147 | sotrastaurin 0.013 | alvocidib -0.022 | Tubastatin A 0.114 | [6] 0.029 | defactinib -0.003 | [7] 0.044 | encorafenib -0.067 | [8] 0.027 | alisertib -0.028 | [9] 0.022 | gefitinib 0.061

VAV3 isoform 4 (UniProt Q9UKW4)
inactive: vemurafenib 0.059 | [1] -0.004 | barasertib 0.049 | [2] -0.001 | volasertib -0.017 | [3] -0.291 | [4] -0.512 | [5] 0.177 | saracatinib -0.15 | sotrastaurin 0.001 | alvocidib -0.305 | Tubastatin A -0.202 | [6] 0.032 | defactinib -0.295 | [7] 0.053 | encorafenib 0 | [8] 0.049 | alisertib -0.004 | [9] 0.054 | gefitinib 0.036

UXT isoform 2 (UniProt Q9UBK9)
inactive: vemurafenib -0.023 | [1] 0 | barasertib 0.056 | volasertib -0.004 | [3] -0.088 | [4] -0.05 | [5] 0.032 | saracatinib 0.053 | sotrastaurin 0.001 | alvocidib -0.038 | Tubastatin A 0.081 | [6] 0.015 | defactinib 0.069 | encorafenib -0.081 | [8] 0.025 | alisertib -0.041 | [9] 0.038 | gefitinib 0.04
active: [2] 0.321 | [7] 0.574

YTHDF3 (UniProt Q7Z739)
inactive: vemurafenib -0.019 | [1] 0.002 | barasertib 0.119 | [2] 0.058 | volasertib -0.071 | [3] 0.168 | [4] -0.041 | [5] 0.01 | saracatinib 0.076 | sotrastaurin -0.083 | alvocidib 0.03 | Tubastatin A -0.108 | [6] -0.071 | defactinib -0.05 | [7] -0.112 | encorafenib 0.097 | [8] 0.024 | alisertib 0.043 | [9] 0.009 | gefitinib 0.013

USP48 isoform 8 (UniProt Q86UV5)
Chain of UniProt Q86UV5 (Q86UV5 whole entry, looked up): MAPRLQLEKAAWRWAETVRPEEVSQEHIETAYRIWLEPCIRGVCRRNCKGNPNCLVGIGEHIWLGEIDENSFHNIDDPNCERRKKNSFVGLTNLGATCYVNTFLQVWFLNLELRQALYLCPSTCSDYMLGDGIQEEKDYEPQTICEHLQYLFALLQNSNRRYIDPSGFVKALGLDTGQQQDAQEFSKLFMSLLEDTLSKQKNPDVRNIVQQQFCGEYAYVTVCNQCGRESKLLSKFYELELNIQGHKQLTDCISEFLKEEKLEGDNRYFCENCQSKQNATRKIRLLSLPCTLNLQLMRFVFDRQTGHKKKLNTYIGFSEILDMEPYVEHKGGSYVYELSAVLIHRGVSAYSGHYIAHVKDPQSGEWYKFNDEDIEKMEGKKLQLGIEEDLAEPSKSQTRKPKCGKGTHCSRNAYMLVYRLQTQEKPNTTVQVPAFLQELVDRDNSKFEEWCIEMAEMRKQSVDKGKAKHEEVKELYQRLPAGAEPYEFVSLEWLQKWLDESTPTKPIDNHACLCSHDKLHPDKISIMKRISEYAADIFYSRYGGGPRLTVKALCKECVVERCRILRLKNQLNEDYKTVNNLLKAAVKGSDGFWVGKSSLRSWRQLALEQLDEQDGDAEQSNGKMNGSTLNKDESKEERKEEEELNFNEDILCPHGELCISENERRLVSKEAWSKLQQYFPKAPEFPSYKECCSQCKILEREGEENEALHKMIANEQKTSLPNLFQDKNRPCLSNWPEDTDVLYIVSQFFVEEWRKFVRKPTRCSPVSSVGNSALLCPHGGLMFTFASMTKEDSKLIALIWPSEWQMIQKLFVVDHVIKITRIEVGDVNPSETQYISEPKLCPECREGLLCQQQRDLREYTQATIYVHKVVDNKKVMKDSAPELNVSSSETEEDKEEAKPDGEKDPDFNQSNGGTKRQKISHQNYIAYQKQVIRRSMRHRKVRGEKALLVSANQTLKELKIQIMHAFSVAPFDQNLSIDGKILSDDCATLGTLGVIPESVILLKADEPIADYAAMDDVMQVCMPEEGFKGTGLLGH
inactive: vemurafenib -0.002 | [1] 0.036 | barasertib 0.002 | [2] -0.013 | volasertib -0.043 | [3] 0.007 | [4] -0.011 | [5] -0.032 | saracatinib -0.004 | sotrastaurin 0.031 | alvocidib 0.006 | Tubastatin A -0.119 | [6] 0.019 | defactinib -0.012 | [7] 0.011 | encorafenib -0.003 | [8] 0.14 | alisertib -0.016 | [9] 0.003 | gefitinib -0.018

YDJC (UniProt A8MPS7)
Chain of UniProt A8MPS7 (A8MPS7 whole entry, looked up): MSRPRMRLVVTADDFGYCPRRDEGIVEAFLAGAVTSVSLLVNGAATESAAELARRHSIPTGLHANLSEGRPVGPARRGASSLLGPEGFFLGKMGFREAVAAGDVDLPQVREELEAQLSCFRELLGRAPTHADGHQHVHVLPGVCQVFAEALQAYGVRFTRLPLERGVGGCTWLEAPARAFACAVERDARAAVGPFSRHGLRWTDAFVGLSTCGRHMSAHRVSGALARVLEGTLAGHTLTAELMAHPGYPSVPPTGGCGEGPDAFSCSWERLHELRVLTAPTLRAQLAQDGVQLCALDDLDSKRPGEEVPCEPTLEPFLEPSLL
inactive: vemurafenib -0.022 | [1] 0.006 | barasertib 0.017 | [2] 0.01 | volasertib -0.038 | [3] -0.063 | [4] 0.012 | [5] 0.055 | saracatinib 0.024 | sotrastaurin 0.008 | alvocidib -0.039 | Tubastatin A 0.052 | [6] 0.014 | defactinib -0.026 | [7] 0.014 | encorafenib -0.025 | [8] -0.036 | alisertib 0.035 | [9] 0.007 | gefitinib -0.02

VASP (UniProt P50552)
Chain of UniProt P50552 (P50552 whole entry, looked up): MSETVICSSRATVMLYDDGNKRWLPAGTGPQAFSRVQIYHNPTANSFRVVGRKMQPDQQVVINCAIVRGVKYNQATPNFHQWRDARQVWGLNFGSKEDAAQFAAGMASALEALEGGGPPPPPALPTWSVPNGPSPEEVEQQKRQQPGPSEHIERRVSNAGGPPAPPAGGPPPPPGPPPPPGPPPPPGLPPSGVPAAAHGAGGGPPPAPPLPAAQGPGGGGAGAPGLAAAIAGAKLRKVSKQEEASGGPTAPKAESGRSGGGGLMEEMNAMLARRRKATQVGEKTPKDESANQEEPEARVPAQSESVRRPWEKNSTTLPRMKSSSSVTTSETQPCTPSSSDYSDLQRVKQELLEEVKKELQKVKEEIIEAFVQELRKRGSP
inactive: vemurafenib -0.012 | [1] -0.011 | barasertib -0.069 | [2] -0.022 | volasertib -0.008 | [3] 0.009 | [4] 0.006 | [5] -0.009 | saracatinib 0.007 | sotrastaurin -0.004 | alvocidib 0.031 | Tubastatin A 0.022 | [6] -0.017 | defactinib 0.013 | [7] -0.003 | encorafenib -0.033 | [8] -0.007 | alisertib 0.018 | [9] 0.009 | gefitinib 0.019

VCPIP1 (UniProt Q96JH7)
inactive: vemurafenib 0.008 | [1] -0.04 | barasertib 0.051 | [2] -0.006 | volasertib -0.047 | [3] 0.011 | [4] -0.12 | [5] 0.049 | saracatinib -0.03 | sotrastaurin 0.035 | alvocidib -0.049 | Tubastatin A -0.026 | [6] -0.01 | defactinib 0.022 | [7] 0.113 | encorafenib 0.005 | [8] 0.141 | alisertib 0.003 | [9] -0.006 | gefitinib -0.04
